Bioassay records as filed in PubChem.
A selection: hits, their analogues and other compounds. The true share with any hit is near 1.1%.
AmpC detergent: qHTS Inhibitors of AmpC Beta-Lactamase (assay with detergent); P00811; AmpC hydrolysis of nitrocefin, absorbance 480 nm, 0.01% Triton; Potency, µM (highest dose often 114 µM), usual class: inhibitors; actives 0.041% (n = 370,000); also: nearly all actives have a fitted effect of over 25% in size
Target sequence (P00811 whole entry, looked up): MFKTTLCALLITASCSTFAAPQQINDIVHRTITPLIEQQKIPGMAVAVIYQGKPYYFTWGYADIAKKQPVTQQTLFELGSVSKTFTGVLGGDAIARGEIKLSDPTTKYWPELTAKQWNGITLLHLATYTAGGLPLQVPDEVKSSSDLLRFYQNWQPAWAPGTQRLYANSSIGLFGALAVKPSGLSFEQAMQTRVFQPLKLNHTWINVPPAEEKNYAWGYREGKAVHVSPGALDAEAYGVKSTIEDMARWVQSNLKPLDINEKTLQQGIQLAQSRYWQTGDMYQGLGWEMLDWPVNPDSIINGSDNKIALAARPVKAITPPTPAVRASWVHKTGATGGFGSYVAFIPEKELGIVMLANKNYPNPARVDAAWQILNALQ
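20 mM phosphate pH 7.0 + 0.01% (detergent screen) or 0.0001% Triton X-100; 5.3 nM AmpC reagent; cpd preinc 15 min RT; nitrocefin (800 uM stock) to start; A480 q20 s × 4 min; Activity was normalised to no-enzyme and no-compound control wells.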
AmpC no deterg: qHTS Inhibitors of AmpC Beta-Lactamase (assay without detergent) | AmpC nitrocefin hydrolysis, absorbance 480 nm, 0.0001% Triton | Potency, µM (highest dose often 57.1 µM), most hits filed as inhibitors | actives 0.52% (n = 330,000) | AID 485341, 2010; also: nearly all actives have a fitted effect of over 20% in size
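20 mM phosphate pH 7.0 + 0.01% (detergent screen) or 0.0001% Triton X-100; 5.3 nM AmpC reagent; cpd preinc 15 min RT; nitrocefin (800 uM stock) to start; A480 q20 s × 4 min; Activity was normalised to no-enzyme and no-compound control wells.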
VACV Venus inh: qHTS for Stage-Specific Inhibitors of Vaccinia Orthopoxvirus: Venus Reporter Primary qHTS. Vaccinia virus Venus reporter expression, fluorescence. Potency, µM (doses to about 36.5 µM), hits mostly inhibitors. actives 0.46% (n = 330,000). AID 720580, 2013; calls by dose curve; tested in A549 cells; also: nearly all actives have a fitted effect of over 30% in size
Vaccinia mCherry: qHTS for Stage-Specific Inhibitors of Vaccinia Orthopoxvirus: mCherry Reporter Primary qHTS; Vaccinia virus mCherry reporter infection, fluorescence; Potency, µM (doses to about 36.5 µM), actives largely listed as inhibitors; actives 0.63% (n = 310,000); calls by dose curve; tested in A549 cells; also: nearly all actives have a fitted effect of over 35% in size
A number is an active result; - = inactive; ? = inconclusive; . = no result shown; ! = repeats disagree; [ ] = dose if it differs, or a comment. Unless noted, calls follow the shape of the dose curve; as a rule, active = well fitted curve in the direction sought with a large enough effect; inconclusive = small, poorly fitted or top-dose-only effect, or another doubt; inactive = no such curve, though single readings can be large; an effect the other way counts as inactive or inconclusive.

SMILES	AmpC detergent	AmpC no deterg	VACV Venus inh	Vaccinia mCherry
CCN1CCN(c2ccc(S(=O)(=O)N3CCCCC3)cc2NC(=O)c2ccccc2)CC1	-	-	-	-
Cc1ccc(S(=O)(=O)/N=C2\C=C(NS(=O)(=O)c3ccccc3)C(=O)c3ccccc32)cc1	.	.	-	?
COc1ccc(CN2CCCC(c3nc(-c4ccncc4)ncc3-c3ccccc3C)C2)c(OC)c1 (stereo unspecified)	.	.	-	-
CCOC(=O)c1c(-c2ccc(C)cc2)csc1NC(=O)/C(C#N)=C/c1ccc(O)c(OC)c1	-	8.9µM	-	-
CCOC(=O)c1c(/N=C/c2ccc(O)cc2O)sc2c1CCC2	-	10µM	.	.
Cc1cc(/C=C(\C#N)C(=O)NCCc2c[nH]c3ccccc23)c(C)n1C	-	25µM	.	.
C/C=C/C(=O)OCC(=O)Nc1cc([N+](=O)[O-])ccc1Cl	-	-	?	11µM
COC(=O)C1CCN(Cc2ccc3c(c2)CN(C(=O)c2cc(C4CC4)on2)CCO3)CC1	.	.	-	-
CCN(c1ccccc1)S(=O)(=O)c1cc(C(=O)Nc2ccc(Br)cc2)ccc1F	?	-	13µM	14µM
C=CC(=O)Nc1cccc(Oc2cc(Cl)nc3[nH]ccc23)c1	.	-	1.6µM	?
O=C(N/N=C/c1ccccc1)c1[nH]c2ccc(Br)cc2c1-c1ccccc1	-	-	-	?
CCN(CC)CCN(C(=O)c1cc2c(ccc3ccccc32)oc1=O)c1nc2cc3c(cc2s1)OCCO3	-	-	?	10µM
CCC(=O)NC(=S)NNC(=O)c1ccc(OC)cc1	56.2µM	-	-	-
COc1ccc(N=Nc2ccc(O)c3ncccc23)cc1	-	-	.	.
Cc1cccc(CN2C[C@H](Sc3ccccn3)C[C@H]2C(=O)Nc2ccc3sc(C)nc3c2)c1	.	.	-	-
COc1cc(=O)n2c(c1C(=O)N(C)Cc1nonc1C)CCN(Cc1cc(C)ccc1C)CC2	.	.	-	-
CCN1CCN(c2ccc(S(=O)(=O)N3CCCCC3)cc2NC(=O)c2ccc([N+](=O)[O-])s2)CC1	-	-	10µM	8.9µM
Cc1cccc2cc(CN(CC3CCCO3)C(=O)c3ccccc3F)c(N(C)C)nc12 (stereo unspecified)	.	.	-	-
COCc1c(C(=O)N2CCN(C(C)C)CC2)cnn1-c1nccc(-c2cc(C)sc2C)n1	.	.	-	-
Cc1ccccc1C1(CC(=O)N2CCCCC2C)CC(=O)N(Cc2cccnc2)C1=O (stereo unspecified)	.	.	-	-
CCN(CC)c1ccc(S(=O)(=O)Nc2cc(Cl)ccc2Cl)cc1NC(=S)NC(=O)C1CCCC1	?	25µM	-	-
C=C(C)C1CC=C(C)/C(=N/Nc2ccccc2[N+](=O)[O-])C1 (stereo unspecified)	-	-	-	-
O=C(NCC1Cc2cccc(-c3cccnc3)c2O1)c1ccc2cc[nH]c2c1 (stereo unspecified)	.	.	-	-
C=CCC[C@H](Cc1ccc(F)cc1)C(=O)OC[C@@H](Cc1c[nH]c2ccccc12)NC(=O)[C@H](CC=C)CC(=O)NCCO	.	-	?	?
CCOC(=O)N1CCN(Cc2ccc3c(c2)CN(C(=O)c2ccc(C#CC(C)(C)O)o2)CCO3)CC1	.	.	-	-
SMILES	AmpC detergent	AmpC no deterg	VACV Venus inh	Vaccinia mCherry
CC(=O)c1cccc(NC(=O)COc2ccccc2C(=O)Nc2ccccc2)c1	.	.	-	-
CN(C)c1ccc(/C=C/N2C=CCc3c2ccc2ccccc32)cc1	.	.	-	-
C(=N\Nc1nncc2ccccc12)/c1ccccn1	-	-	?	10µM
C/C(CCC12CC3CC(CC(C3)C1)C2)=N\NC(N)=S	-	-	?	11.2µM
CC(C)c1c(C(=O)NCc2cccnc2)cnn1-c1nccc(-c2cccs2)n1	.	.	-	-
COc1cccc(C(=O)NCC2Cc3cccc(-c4nc(C)cnc4C)c3O2)c1OC (stereo unspecified)	.	.	-	-
CC(C)(C)c1ccc(C(=O)C[n+]2cccc(Br)c2)cc1	.	.	-	-
O=[N+]([O-])c1ccc(O)c2ncccc12	-	-	?	10µM
CC[C@@]1(C(=O)OC)N[C@H](CN(C)C(=O)Nc2ccc(C(F)(F)F)cc2)[C@@H]2C(=O)N(Cc3ccccc3)C(=O)[C@@H]21	.	-	-	-
O=c1[nH]cc(F)c(=O)[nH]1	-	-	-	5.6µM
CN(C)c1ccc(/C=C2/CCCc3c2nc2ccccc2c3C(=O)O)cc1	.	.	-	-
CCOC(=O)N1CCN(C(=O)CSc2nnc(-c3ccc(C(C)(C)C)cc3)o2)CC1	?	-	?	5.62µM
CCc1ccc(/C=C2\SC(=S)N(CCCC(=O)N3CCN(C)CC3)C2=O)cc1	.	.	28µM	?
Cc1cc(C)cc(N2C(=O)NC(=O)/C(=C\c3cccn3-c3ccccc3)C2=O)c1	?	-	14µM	?
O=C(Cc1cccc2ccccc12)NO	.	.	-	-
CCCCCc1cc(=O)oc2c(C(CCN3CCCCC3)c3ccc(OC)cc3)c(OC)cc(OC)c12 (stereo unspecified)	-	-	?	13µM
Nc1nc(N)c2cc(Sc3cccc(C(F)(F)F)c3)ccc2n1	.	.	5.01µM	7.08µM
Cn1c(SCc2ccccc2)nnc1-c1c[nH]c2ccccc12	?	25.1µM	-	-
O=C(O)c1ccc(NC2=C/C(=N/S(=O)(=O)c3ccccc3)c3ccccc3C2=O)cc1	-	-	?	?
COc1ccc(NC(=O)CN(C)C(=O)c2cc(-c3ccco3)nc3ccccc23)cc1	-	-	-	-
COc1ccc(S(=O)(=O)CC(=O)c2cc3cc(Br)ccc3oc2=O)cc1	-	28.2µM	.	.
O=[N+]([O-])c1cc(Cl)c2cccnc2c1O	-	-	?	28.2µM
Fc1ccc(Nc2ccnc(Nc3ccc(F)cc3)n2)cc1	-	?	11µM	10µM
NC(=S)N/N=C/c1cccc(/C=N/NC(N)=S)c1	-	-	-	-
